Source: PubChem
TRb SRC2 PPI: qHTS for Inhibitors of the Interaction of Thyroid Hormone Receptor and Steroid Receptor Coregulator 2; Thyroid hormone receptor beta (Homo sapiens), P10828; TRbeta-SRC2 peptide binding, fluorescence polarization; receptor liganded with 1 µM T3; 280,000 tested, 0.065% active; Potency, µM (highest dose often 106 µM), hits mostly inhibitors; also: nearly all actives have a fitted effect of over 50% in size
Target sequence (P10828 whole entry, looked up): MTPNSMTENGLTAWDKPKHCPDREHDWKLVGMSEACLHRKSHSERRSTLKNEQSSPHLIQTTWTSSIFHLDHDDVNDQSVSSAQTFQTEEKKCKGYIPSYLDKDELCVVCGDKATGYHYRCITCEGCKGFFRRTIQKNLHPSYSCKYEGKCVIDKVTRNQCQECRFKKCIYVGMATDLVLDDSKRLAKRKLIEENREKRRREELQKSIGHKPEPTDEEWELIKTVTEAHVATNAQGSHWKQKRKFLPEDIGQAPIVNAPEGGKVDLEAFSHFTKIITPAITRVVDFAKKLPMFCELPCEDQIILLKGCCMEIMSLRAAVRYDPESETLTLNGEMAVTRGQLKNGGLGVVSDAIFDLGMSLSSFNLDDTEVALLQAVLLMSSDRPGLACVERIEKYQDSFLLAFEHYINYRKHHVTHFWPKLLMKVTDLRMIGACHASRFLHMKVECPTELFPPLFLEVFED
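Fluorescence polarization of 20 nM Texas Red SRC2 peptide (20-aa NR interaction domain) bound to 0.6 uM human TRb ligand-binding domain, with 1 uM T3, after 5 hr at ambient temperature; inhibition seen as decreased polarization.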
Tau fibril ThT: qHTS for Inhibitors of Tau Fibril Formation, Thioflavin T Binding. Microtubule-associated protein tau (Homo sapiens), P10636. recombinant tau K18 P301L, heparin-induced fibrillization, ThT fluorescence. Potency, µM (doses to about 57.4 µM), hits mostly inhibitors. 270,000 tested, 2.1% active. AID 1460, 2008; also: nearly all actives have a fitted effect of over 55% in size
Target sequence (P10636 561-689 P618L limits assumed): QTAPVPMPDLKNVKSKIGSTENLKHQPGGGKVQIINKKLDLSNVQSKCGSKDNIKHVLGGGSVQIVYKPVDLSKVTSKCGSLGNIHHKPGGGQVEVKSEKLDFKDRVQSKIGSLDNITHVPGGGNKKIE
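Aggregation was driven by heparin (20 uM final) acting on recombinant tau […] bearing P301L in 100 mM sodium acetate pH 7; fibrils were detected with Thioflavin T.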
TR SRC2 fluor cs: Total Fluorescence Counterscreen for Inhibitors of the Interaction of Thyroid Hormone Receptor and Steroid Receptor Coregulator 2; TRb/SRC2 Texas Red total fluorescence interference; Potency, µM (top dose mostly 106 µM); 280,000 tested, 0.29% active; AID 1479, 2009; active = well fitted curve in either direction with a large enough effect; inconclusive = small, poorly fitted or top-dose-only effect
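Human TRβ ligand-binding domain (0.6 uM) and Texas Red SRC2 peptide (20 nM) in Tris buffer with 1 uM T3 and 5% DMSO were incubated with pinned compound for 5 hr at ambient temperature. Total fluorescence was computed as S + 2P (555/632 nm).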
Tau fluor cs: Counterscreen qHTS for Inhibitors of Tau Fibril Formation, Fluorescence Polarization; tau K18 P301L Alexa594 fluorescence, heparin fibrillization; 280,000 tested, 0.93% active; Potency, µM (highest dose often 57.7 µM); also: nearly all actives have a fitted effect of over 55% in size
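Human tau K18 P301L (15 uM unlabeled, 0.24 uM Alexa 594-labeled) in 100 mM sodium acetate pH 7 with 20 uM heparin, 6 hr at 37 C. ThT 30 uM added, 1 hr ambient; Alexa 594 FP and total fluorescence read at 555/632 nm.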
Tau fibril FP: qHTS for Inhibitors of Tau Fibril Formation, Fluorescence Polarization; K18 P301L tau heparin fibrillization, Alexa594 FP, 6 h; Potency, µM (top dose mostly 57.7 µM), most hits filed as inhibitors; 280,000 tested, 0.39% active; also: nearly all actives have a fitted effect of over 55% in size
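K18 P301L tau (15 uM unlabeled/0.24 uM Alexa 594-labeled, final) + compound + heparin 20 uM final; 100 mM NaOAc pH 7; 6 hr 37 C; ThT 30 uM final added, 1 hr RT; FP ex 555/em 632 nm.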
Numbers stand for hits; 0 = inactive; ? = inconclusive; - = not tested or not shown; [ ] = another dose, or the depositor's remark. Sampled rows, rich in hits. Any-hit rate of the full collection: about 3%. Unless noted, calls follow the shape of the dose curve; as a rule, active = well fitted curve in the direction sought with a large enough effect; inconclusive = small, poorly fitted or top-dose-only effect, or another doubt; inactive = no such curve, though single readings can be large; an effect the other way counts as inactive or inconclusive.

SMILES | TRb SRC2 PPI | Tau fibril ThT | TR SRC2 fluor cs | Tau fluor cs | Tau fibril FP
COc1cc(OC)cc(-c2nnc(Sc3ccc(C=O)cc3[N+](=O)[O-])o2)c1 | ? | 25µM | 0 | ? | 0
CCCSC1=N/C(=C\c2ccc([N+](=O)[O-])o2)C(=O)S1 | 0 | 13µM | ? | ? | ?
NC(=O)c1cc(-c2ccccc2)sc1NC(=O)CN1CCCCC1 | 0 | 0 | 0 | 17.8µM[quencher] | ?
CCOc1ccccc1NC(=O)c1c(NCc2sccc2C)sc2c1CCC(C)C2 (stereo not given) | ? | 0 | 0.141µM[quencher] | 0 | 0
CCOc1ccc2nc(N3CCCC(C(=O)Nc4ccc(OC)cc4)C3)sc2c1 (stereo not given) | 0 | ? | 0 | ? | ?
NCCCCCCCCCCC(=O)O | 0 | - | 0 | - | -
COc1ccc(CNC(=O)CN2N=C(c3ccccc3)CCC2=O)c(OC)c1 | 0 | 0 | 0 | 0 | 0
CCc1cccc(C)c1NC(=O)CSc1nc2ccccc2nc1Cc1ccccc1 | 0 | 0 | 0 | 0 | 0
O=C(Nc1ccccc1)C1=C(c2ccccc2)S(=O)(=O)CCS1(=O)=O | 0 | 28µM | 0 | 0 | 22µM
C/C(=N\NC(=O)c1cccc(N/N=C(\C)c2cc(O)ccc2O)c1)c1cc(O)ccc1O | 0 | 28µM | 0 | ? | ?
CN1CCS/C1=C/C=C1/SC(=S)N(Cc2ccccc2)C1=O | 0 | 0 | 0 | 0 | 0
COc1ccc(O)c(-c2cc(-c3cccc(Br)c3)n[nH]2)c1 | 0 | ? | 0 | 14µM[quencher] | 0
O=C1c2cccc3cccc(c23)N1Cc1ccc(F)cc1 | 0 | 0 | 0 | 0 | 0
O=C(N/N=C1/C[C@@H](O)[C@@H](O)[C@@H]2[C@H]3C(=O)N(c4ccc(F)cc4F)C(=O)[C@@H]3CC[C@@H]12)OCc1ccccc1 | 0[11.2 µM] | 0[11.5 µM] | 0[11.2 µM] | 0[11.6 µM] | 0[11.6 µM]
CC(=O)C(Cl)C(=O)Nc1ccccc1 (stereo not given) | 0 | 25µM | 0 | 0 | ?
Cc1sc(-c2ccncc2)nc1OC(=O)c1cc(Cl)cc(Cl)c1 | 0 | 28.2µM | 0 | 0 | 0
O=C1CCCC(O)=C1N=Nc1c(Cl)cc(Cl)cc1Cl | 28µM | ? | 45µM[fluorescent] | 0 | 0
O=C(/C(=C/O)N=Nc1ccccc1)c1ccncc1 | 0 | 14µM | 0 | 0 | 0
Cc1ccc(C(=O)c2ccc([N+](=O)[O-])cc2)cc1C | 0 | ? | 0 | 0 | 0
COc1ccccc1-c1nc(SCC(=O)NCc2ccccc2)c2c(=O)n(C)c(=O)n(C)c2n1 | 0 | 0 | 0 | 0 | 0
COC(=O)c1sc(-c2ccccc2)cc1NC(=O)Nc1ccc(F)cc1 | 0 | 0 | 0 | ? | 18µM
CCn1ccc2c(OCC(=O)Nc3ccccc3C(F)(F)F)cccc2c1=O | 0 | 0 | 0 | 0 | 0
COc1ccccc1CNC(=O)c1ccc2c(c1)sc1nc(-c3ccc(F)cc3)cn12 | 0 | 0 | 0 | 0 | 0
COc1cccc(C2C(C(=O)Nc3ccccc3)=C(C)N=c3s/c(=C/c4ccc(OCC(=O)O)cc4)c(=O)n32)c1 (stereo not given) | 0 | ? | 0 | 0 | 0
CC1(C)CC(=O)C2=C(C1)NC1=C(C(=O)c3ccccc31)C2c1ccccc1 (stereo not given) | 0 | ? | 0 | ? | 0
SMILES | TRb SRC2 PPI | Tau fibril ThT | TR SRC2 fluor cs | Tau fluor cs | Tau fibril FP
O=C1C(=O)c2c(C(=O)c3ccccc3)coc2-c2ccccc21 | 0 | 2.5µM | 0 | ? | 7.9µM
C=CCn1c(O)c(N=NC(=S)Nc2cccc(C)c2)c2ccccc21 | 0 | 0 | 0 | 0 | 0
CC1=CC(C)(C)n2c(O)c(N=N)c3cc(C)cc1c32 | 0 | 28.2µM | 0 | ? | ?
CN(C)c1ccc(CNC(=O)c2cccc(NC(=O)N3CCSc4ncccc43)c2)cc1 | 0 | 0 | 0 | 0 | 0
COc1cccc(C(=O)Nc2ccc3nc(N4CCOCC4)cc(C)c3c2)c1 | 0 | 5.01µM | 0 | ? | 0
CC(=O)C1=C(C)NC(=O)NC1c1ccccc1 (stereo not given) | 0 | 0 | 0 | 0 | 0
Cc1cn(C2CC3OCC(NC(=O)C(NC(=O)OC(C)(C)C)C(C)OCc4ccccc4)C3O2)c(=O)[nH]c1=O (stereo not given) | 0 | - | 0 | - | -
CCOc1ccc(C(=O)c2cn(CC(=O)Nc3cc(OC)cc(OC)c3)c3ccc(F)cc3c2=O)cc1 | 0 | 0 | 0 | 0 | 0
COc1cc(/C=C2/SC(=O)NC2=O)ccc1Oc1ccc([N+](=O)[O-])cc1[N+](=O)[O-] | 0 | 16µM | 0 | ? | 0
CCCN(CCC)c1c([N+](=O)[O-])cc(C(F)(F)F)c(N)c1[N+](=O)[O-] | 0 | - | 0 | - | -
O=C(/C=C/Nc1ccccc1O)c1ccco1 | 0 | 13µM | 0 | 0 | 0
CC(=O)C1=C(O)C(=O)N(CCC(=O)O)C1c1ccccc1[N+](=O)[O-] (stereo not given) | 0 | 0 | 0 | 0 | 0
CCc1ccccc1N1CCN(S(=O)(=O)c2cc(OC)ccc2OC)CC1 | 0 | 0 | 0 | 0 | 0
O=[N+]([O-])c1cc(-c2ccc(/C=N/c3nc4ccccn4c3-c3ccco3)o2)ccc1Cl | 0 | 11µM | 0 | 25µM[quencher] | ?
CCOc1ccccc1C1N=C(N)Nc2nc3ccccc3n21 (stereo not given) | 0 | 0 | 0 | 0 | 0
CCOc1ccccc1NC(=O)C(OC(=O)c1ccc(O)cc1)c1ccccc1 (stereo not given) | 0 | 0 | 0 | ? | 22.4µM
CC1=C([N+](=O)[O-])C(c2ccccc2)C2=C(N1)c1ccccc1C2=O (stereo not given) | 0 | 15.8µM | 0 | 15.8µM[quencher] | 0
COc1cccc(C(=O)Nc2ccc(S(=O)(=O)N(Cc3ccccc3)c3ccccc3)cc2)c1 | 0 | 0 | 0 | ? | 10µM
COc1ccccc1Nc1nc(NCc2ccco2)c2ccccc2n1 | 0 | ? | 0 | 22µM[quencher] | ?
Cc1ccn2c(Nc3ccc4c(c3)OCCO4)c(-c3ccc(Cl)s3)nc2c1 | 0 | ? | 0 | 7.1µM[quencher] | ?
O=C(CCCc1ccccc1)NC1CC(=O)N(c2ccc(Cl)cc2)C1 (stereo not given) | 0 | 0 | 0 | 0 | 0
Oc1ccc(NCc2ccccc2OCc2ccccc2Cl)cc1 | 0[11.2 µM] | 28µM | ? | 16µM[quencher] | 0
O=C(Nc1cc(C(F)(F)F)cc(C(F)(F)F)c1)c1cc(Cl)ccc1O | 0 | - | 0 | - | -
CN(C)Cc1cc(O)c(CN(C)C)cc1O | 0 | 7.1µM | ? | ? | ?
